# Test results as given in article PMC7862700, “An all-to-all approach to the identification of sequence-specific readers for epigenetic DNA modifications on cytosine”.
# Tests used:
# Assay in all cases: DAPPL (digital affinity profiling via proximity ligation, sequencing); 10 mM Tris-HCl pH 7.5, 50 mM NaCl, 1 mM DTT, 4% glycerol, room temperature, 30 min; GST-TFs on glutathione beads, 16-mer random dsDNA library, 0.1% formaldehyde crosslink after washing; high values mean tight binding
# FEV = molecular target: T1, FEV (Homo sapiens, UniProt Q99581 1-238); details: protein: recombinant; tags: N-terminal GST; dsDNA, one strand shown
# T1 sequence: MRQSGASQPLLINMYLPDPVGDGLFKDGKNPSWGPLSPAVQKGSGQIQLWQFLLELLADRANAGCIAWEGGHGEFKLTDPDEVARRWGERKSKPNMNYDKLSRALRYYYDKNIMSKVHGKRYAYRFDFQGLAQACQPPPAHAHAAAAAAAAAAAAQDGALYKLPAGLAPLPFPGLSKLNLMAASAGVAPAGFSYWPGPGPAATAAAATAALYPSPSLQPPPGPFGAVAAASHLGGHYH
# Outline: (§1)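 Yeast served to express human transcription factors as GST fusions, which were then captured on glutathione beads and labelled with DNA barcodes. Pooled with a tag-only sample, they were incubated with 200 nmole of a 16-mer random double-stranded DNA library for 30 min at room temperature in Tris/NaCl/DTT/glycerol buffer, washed, crosslinked with 0.1% formaldehyde, ligated by proximity, amplified by PCR and sequenced. Dividing each hexamer's read frequency for a factor by its frequency for the tag-only sample gives the binding signal.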
# ETV5 = ETV5 (Homo sapiens, UniProt P41161 1-510); details: protein: recombinant; tags: N-terminal GST; dsDNA, one strand shown
# Outline: as §1
# HSF1 = HSF1 (Homo sapiens, UniProt Q00613 1-529); details: protein: recombinant; tags: N-terminal GST; chain copies: 3; dsDNA, one strand shown
# Outline: as §1
# SPIC = molecular target: T2, SPIC (Homo sapiens, UniProt Q8N5J4 1-248); details: protein: recombinant; tags: N-terminal GST; dsDNA, one strand shown
# T2 sequence: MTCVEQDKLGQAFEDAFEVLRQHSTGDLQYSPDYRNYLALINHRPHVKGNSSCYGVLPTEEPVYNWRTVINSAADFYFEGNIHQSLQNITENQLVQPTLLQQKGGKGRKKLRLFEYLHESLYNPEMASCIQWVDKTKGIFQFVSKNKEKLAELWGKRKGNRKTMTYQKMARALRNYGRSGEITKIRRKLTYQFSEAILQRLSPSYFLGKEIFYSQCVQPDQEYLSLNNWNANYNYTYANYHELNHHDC
# Outline: as §1
# ELF4 = ELF4 (Homo sapiens, UniProt Q99607 1-663); details: protein: recombinant; tags: N-terminal GST; dsDNA, one strand shown
# Outline: as §1
# ELK4 = molecular target: T3, ELK4 (Homo sapiens, UniProt P28324-2 1-405); details: protein: recombinant; tags: N-terminal GST; dsDNA, one strand shown
# T3 sequence: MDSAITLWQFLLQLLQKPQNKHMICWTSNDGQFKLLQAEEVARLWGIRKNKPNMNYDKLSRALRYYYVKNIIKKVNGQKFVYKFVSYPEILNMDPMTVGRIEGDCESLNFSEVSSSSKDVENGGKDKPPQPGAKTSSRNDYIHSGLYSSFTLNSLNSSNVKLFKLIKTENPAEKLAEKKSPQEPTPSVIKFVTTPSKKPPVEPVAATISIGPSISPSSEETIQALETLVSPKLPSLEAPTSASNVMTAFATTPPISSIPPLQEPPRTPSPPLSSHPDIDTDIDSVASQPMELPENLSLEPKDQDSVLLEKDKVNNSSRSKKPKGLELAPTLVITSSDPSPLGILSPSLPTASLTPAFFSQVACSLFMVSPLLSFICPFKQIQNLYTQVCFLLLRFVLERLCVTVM
# Outline: as §1
# ETV2 = molecular target: T4, ETV2 (Homo sapiens, UniProt O00321 1-342); details: protein: recombinant; tags: N-terminal GST; dsDNA, one strand shown
# T4 sequence: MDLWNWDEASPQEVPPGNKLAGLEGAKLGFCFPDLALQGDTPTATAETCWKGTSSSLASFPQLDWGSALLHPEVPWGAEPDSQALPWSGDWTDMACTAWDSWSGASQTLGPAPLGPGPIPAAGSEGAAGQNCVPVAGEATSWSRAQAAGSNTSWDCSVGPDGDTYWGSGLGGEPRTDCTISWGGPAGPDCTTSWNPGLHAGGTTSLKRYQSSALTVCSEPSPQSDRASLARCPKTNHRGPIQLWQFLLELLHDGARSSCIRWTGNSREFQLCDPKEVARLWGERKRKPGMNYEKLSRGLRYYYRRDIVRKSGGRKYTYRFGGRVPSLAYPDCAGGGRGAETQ
# Outline: as §1
# CRX = CRX (Homo sapiens, UniProt O43186 1-299); details: protein: recombinant; tags: N-terminal GST; dsDNA, one strand shown
# Outline: as §1
# ETV1 = ETV1 (Homo sapiens, UniProt P50549 1-477); details: protein: recombinant; tags: N-terminal GST; dsDNA, one strand shown
# Outline: as §1
# ERF = molecular target: T5, ERF (Homo sapiens, UniProt P50548 1-548); details: protein: recombinant; tags: N-terminal GST; dsDNA, one strand shown
# T5 sequence: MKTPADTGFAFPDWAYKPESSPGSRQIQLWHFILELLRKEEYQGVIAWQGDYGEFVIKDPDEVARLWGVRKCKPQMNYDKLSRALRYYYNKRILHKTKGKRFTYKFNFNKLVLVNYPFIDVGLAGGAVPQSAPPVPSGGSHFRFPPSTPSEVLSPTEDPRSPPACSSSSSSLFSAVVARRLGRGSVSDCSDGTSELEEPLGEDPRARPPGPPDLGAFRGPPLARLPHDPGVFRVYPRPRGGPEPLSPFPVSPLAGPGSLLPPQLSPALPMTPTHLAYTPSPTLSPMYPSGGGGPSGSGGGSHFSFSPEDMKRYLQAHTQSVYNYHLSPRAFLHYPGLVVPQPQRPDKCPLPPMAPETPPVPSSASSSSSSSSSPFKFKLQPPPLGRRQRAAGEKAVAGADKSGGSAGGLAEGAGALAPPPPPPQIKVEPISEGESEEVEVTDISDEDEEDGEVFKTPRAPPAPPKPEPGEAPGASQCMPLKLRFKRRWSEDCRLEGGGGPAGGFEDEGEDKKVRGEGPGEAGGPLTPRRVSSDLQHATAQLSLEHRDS
# Outline: as §1
# ETV3L = molecular target: T6, ETV3L (Homo sapiens, UniProt Q6ZN32 1-361); details: protein: recombinant; tags: N-terminal GST; dsDNA, one strand shown
# T6 sequence: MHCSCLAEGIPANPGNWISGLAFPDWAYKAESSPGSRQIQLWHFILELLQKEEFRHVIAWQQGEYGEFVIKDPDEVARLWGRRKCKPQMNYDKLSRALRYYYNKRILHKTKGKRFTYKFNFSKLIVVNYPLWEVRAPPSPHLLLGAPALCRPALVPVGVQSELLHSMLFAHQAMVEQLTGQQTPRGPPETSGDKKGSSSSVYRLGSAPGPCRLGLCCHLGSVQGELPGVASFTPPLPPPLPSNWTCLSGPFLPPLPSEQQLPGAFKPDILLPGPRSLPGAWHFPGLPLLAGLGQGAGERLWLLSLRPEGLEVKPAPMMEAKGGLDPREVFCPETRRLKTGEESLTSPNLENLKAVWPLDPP
# Outline: as §1
# ETS2 = molecular target: T7, ETS2 (Homo sapiens, UniProt P15036 1-469); details: protein: recombinant; tags: N-terminal GST; dsDNA, one strand shown
# T7 sequence: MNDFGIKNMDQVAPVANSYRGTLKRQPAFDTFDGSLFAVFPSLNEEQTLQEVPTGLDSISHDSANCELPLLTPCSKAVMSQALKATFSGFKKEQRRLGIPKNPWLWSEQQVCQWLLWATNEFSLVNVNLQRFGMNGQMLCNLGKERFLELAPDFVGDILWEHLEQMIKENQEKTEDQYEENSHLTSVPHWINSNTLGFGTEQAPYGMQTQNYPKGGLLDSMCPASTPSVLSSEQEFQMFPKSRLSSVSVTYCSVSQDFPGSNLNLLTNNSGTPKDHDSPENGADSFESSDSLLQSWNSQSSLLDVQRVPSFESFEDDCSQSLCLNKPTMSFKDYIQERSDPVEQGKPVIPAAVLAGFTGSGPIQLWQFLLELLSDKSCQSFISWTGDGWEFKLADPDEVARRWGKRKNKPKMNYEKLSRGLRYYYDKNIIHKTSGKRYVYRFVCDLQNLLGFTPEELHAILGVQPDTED
# Outline: as §1
# SPDEF = molecular target: T8, SPDEF (Homo sapiens, UniProt O95238 1-335); details: protein: recombinant; tags: N-terminal GST; dsDNA, one strand shown
# T8 sequence: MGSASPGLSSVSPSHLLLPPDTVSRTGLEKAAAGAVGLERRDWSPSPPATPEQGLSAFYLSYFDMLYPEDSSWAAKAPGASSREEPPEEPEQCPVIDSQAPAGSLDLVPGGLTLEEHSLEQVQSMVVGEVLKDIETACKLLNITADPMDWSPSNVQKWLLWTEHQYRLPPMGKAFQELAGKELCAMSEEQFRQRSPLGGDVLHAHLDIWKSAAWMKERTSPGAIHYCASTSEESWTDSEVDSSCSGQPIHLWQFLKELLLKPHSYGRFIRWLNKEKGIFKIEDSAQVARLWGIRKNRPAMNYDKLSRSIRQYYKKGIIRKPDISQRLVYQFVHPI
# Outline: as §1
# ETV7 = molecular target: T9, ETV7 (Homo sapiens, UniProt Q9Y603 1-341); details: protein: recombinant; tags: N-terminal GST; dsDNA, one strand shown
# T9 sequence: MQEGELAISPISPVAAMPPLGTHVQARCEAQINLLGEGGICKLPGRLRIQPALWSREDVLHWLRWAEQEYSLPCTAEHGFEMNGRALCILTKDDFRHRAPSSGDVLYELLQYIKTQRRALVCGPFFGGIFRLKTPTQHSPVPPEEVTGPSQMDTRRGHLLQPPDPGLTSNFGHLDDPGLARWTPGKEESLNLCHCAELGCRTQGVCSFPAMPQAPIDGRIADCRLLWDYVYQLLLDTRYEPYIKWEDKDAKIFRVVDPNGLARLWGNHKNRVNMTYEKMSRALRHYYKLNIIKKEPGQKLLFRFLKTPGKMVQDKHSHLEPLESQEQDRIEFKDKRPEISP
# Outline: as §1
# ELF5 = molecular target: T10, ELF5 (Homo sapiens, UniProt Q9UKW6-2 1-255); details: protein: recombinant; tags: N-terminal GST; dsDNA, one strand shown
# T10 sequence: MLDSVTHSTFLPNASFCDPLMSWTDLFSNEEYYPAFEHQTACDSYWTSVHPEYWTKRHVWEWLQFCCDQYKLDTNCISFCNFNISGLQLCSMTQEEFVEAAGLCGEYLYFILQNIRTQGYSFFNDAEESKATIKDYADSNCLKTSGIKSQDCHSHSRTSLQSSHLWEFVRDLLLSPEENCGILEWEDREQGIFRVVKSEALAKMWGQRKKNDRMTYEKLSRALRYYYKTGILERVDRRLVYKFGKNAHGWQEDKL
# Outline: as §1
# ETV3 = molecular target: T11, ETV3 (Homo sapiens, UniProt P41162-2 1-143); details: protein: recombinant; tags: N-terminal GST; dsDNA, one strand shown
# T11 sequence: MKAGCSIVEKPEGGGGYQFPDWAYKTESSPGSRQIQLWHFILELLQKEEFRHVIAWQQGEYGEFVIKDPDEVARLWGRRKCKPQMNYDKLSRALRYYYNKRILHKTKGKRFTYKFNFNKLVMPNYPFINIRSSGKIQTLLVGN
# Outline: as §1
# ETV6 = ETV6 (Homo sapiens, UniProt P41212 1-452); details: protein: recombinant; tags: N-terminal GST; dsDNA, one strand shown
# Outline: as §1
# Sequence of CRX (O43186 whole entry): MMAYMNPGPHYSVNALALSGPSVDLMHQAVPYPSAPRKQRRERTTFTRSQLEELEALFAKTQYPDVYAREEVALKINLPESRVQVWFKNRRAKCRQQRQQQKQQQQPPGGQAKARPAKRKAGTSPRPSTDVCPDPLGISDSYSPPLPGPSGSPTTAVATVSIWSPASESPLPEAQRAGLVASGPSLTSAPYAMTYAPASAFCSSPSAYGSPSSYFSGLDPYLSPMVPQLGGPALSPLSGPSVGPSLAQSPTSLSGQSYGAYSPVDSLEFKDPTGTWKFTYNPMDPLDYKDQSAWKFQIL
# Sequence of ETV1 (P50549 whole entry): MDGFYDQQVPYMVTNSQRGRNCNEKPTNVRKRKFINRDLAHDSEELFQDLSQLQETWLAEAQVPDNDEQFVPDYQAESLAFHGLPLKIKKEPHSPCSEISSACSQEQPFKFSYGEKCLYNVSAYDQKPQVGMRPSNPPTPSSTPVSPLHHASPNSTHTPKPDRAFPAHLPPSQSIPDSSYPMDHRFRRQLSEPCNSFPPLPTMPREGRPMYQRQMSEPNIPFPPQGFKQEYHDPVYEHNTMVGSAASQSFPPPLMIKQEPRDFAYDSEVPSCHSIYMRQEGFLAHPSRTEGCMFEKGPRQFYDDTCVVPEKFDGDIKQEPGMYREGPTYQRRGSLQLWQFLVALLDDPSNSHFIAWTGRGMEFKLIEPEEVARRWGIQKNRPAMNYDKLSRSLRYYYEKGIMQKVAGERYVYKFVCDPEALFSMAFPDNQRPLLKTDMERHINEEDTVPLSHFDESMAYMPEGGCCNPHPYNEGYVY
# Sequence of ETV5 (P41161 whole entry): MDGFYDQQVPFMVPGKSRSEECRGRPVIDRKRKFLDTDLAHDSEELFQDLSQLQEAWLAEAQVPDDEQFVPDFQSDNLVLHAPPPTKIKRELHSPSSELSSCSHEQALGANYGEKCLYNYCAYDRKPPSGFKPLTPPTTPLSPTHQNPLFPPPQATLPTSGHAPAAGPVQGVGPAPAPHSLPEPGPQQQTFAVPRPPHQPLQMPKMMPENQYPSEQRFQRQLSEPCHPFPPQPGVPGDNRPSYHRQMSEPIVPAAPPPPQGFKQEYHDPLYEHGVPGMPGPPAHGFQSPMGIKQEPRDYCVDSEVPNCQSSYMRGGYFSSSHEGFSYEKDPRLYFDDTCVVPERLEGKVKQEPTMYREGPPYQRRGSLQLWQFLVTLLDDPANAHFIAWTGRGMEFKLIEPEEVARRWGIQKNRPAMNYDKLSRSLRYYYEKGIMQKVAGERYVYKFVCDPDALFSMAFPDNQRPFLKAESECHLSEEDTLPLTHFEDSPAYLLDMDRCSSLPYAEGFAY
# Sequence of ELF4 (Q99607 whole entry): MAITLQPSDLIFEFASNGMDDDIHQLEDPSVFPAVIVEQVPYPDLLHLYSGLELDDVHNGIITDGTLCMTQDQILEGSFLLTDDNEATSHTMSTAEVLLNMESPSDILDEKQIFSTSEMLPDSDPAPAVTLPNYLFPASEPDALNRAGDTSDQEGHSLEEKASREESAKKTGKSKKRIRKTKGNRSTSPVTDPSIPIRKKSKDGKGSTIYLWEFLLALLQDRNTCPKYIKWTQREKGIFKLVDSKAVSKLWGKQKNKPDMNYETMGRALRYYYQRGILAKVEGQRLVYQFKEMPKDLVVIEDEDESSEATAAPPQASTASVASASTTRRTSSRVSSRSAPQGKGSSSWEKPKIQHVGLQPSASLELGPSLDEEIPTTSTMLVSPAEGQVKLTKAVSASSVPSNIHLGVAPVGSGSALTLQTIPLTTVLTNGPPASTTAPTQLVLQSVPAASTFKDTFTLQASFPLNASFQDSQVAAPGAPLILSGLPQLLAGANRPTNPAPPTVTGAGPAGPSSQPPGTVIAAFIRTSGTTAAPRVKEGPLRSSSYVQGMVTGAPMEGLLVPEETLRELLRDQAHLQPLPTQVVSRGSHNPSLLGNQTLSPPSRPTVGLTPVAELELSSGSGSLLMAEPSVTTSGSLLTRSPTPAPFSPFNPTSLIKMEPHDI
# Sequence of ETV6 (P41212 whole entry): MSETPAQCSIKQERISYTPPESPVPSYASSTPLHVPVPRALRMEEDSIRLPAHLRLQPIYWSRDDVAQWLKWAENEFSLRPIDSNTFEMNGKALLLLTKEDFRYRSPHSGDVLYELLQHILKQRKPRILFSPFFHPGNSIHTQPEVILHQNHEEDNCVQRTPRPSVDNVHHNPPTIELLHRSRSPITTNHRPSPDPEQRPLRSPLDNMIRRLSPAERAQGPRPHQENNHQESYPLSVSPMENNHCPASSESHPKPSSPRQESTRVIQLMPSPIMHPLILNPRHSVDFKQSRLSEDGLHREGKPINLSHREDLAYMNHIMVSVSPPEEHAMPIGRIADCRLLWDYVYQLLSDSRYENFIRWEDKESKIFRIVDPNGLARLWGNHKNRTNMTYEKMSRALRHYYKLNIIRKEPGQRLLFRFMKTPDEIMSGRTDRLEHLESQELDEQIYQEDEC
# Sequence of HSF1 (Q00613 whole entry): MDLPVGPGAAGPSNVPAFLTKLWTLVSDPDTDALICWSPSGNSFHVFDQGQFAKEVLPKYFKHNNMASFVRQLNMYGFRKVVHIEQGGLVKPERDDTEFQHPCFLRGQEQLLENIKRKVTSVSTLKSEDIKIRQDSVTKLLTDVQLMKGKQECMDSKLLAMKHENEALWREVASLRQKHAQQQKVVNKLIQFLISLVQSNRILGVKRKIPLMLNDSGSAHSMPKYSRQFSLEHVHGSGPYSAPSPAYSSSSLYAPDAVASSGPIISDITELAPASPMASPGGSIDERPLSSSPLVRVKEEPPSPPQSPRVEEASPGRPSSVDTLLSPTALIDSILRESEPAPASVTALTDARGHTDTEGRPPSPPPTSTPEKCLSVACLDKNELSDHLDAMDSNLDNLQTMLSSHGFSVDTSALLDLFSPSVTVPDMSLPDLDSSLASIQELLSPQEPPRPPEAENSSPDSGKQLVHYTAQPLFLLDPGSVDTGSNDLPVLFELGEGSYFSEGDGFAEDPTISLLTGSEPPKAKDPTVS
sequence,measurement,setting,value
CTCCAT,binding signal,FEV,"1.36 fold enrichment (6-mer frequency, TF over GST control)"
same,binding signal,ETV5,"1.43 fold enrichment (6-mer frequency, TF over GST control)"
same,binding signal,HSF1,"1.21 fold enrichment (6-mer frequency, TF over GST control)"
same,binding signal,SPIC,"1.12 fold enrichment (6-mer frequency, TF over GST control)"
same,binding signal,ELF4,"1.28 fold enrichment (6-mer frequency, TF over GST control)"
same,binding signal,ELK4,"1.4 fold enrichment (6-mer frequency, TF over GST control)"
same,binding signal,ETV2,"1.46 fold enrichment (6-mer frequency, TF over GST control)"
same,binding signal,CRX,"1.19 fold enrichment (6-mer frequency, TF over GST control)"
same,binding signal,ETV1,"1.3 fold enrichment (6-mer frequency, TF over GST control)"
same,binding signal,ERF,"1.37 fold enrichment (6-mer frequency, TF over GST control)"
same,binding signal,ETV3L,"1.21 fold enrichment (6-mer frequency, TF over GST control)"
same,binding signal,ETS2,"1.36 fold enrichment (6-mer frequency, TF over GST control)"
same,binding signal,SPDEF,"1.39 fold enrichment (6-mer frequency, TF over GST control)"
same,binding signal,ETV7,"1.13 fold enrichment (6-mer frequency, TF over GST control)"
same,binding signal,ELF5,"1.24 fold enrichment (6-mer frequency, TF over GST control)"
same,binding signal,ETV3,"1.27 fold enrichment (6-mer frequency, TF over GST control)"
same,binding signal,ETV6,"1.35 fold enrichment (6-mer frequency, TF over GST control)"
